Most compounds without a hit are left out; they make up all but 19% or so of the library.
KB-3-1 tox – KB-3-1 parental cell cytotoxicity; KB-3-1 viability, CellTiter-Glo ATP luminescence, 72 h; Potency, µM (doses to about 46.1 µM), usual class: cytotoxic; 400,000 compounds, 1.4% hits; also: nearly all actives have a fitted effect of over 60% in size
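KB-3-1 parental drug-naive adenocarcinoma cells in DMEM/10% FBS, incubated 72 h at 37 C with pin-transferred compounds across a concentration series. Viability by CellTiter-Glo luminescence; concentration-response curves fitted after normalization.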
KB-V1 cytotox – kills drug-selected multidrug resistant KB-V1 cells. KB-V1 MDR cells viability, CellTiter-Glo, 72 h. Potency, µM (top dose mostly 46.1 µM), most hits filed as cytotoxic. 400,000 compounds, 3.4% hits. AID 1347076; also: nearly all actives have a fitted effect of over 60% in size
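KB-V1, DMEM (no phenol red) + 10% FBS; cpd pin-transferred, titration series; 72 h, 37 degrees C; CellTiter-Glo, luminescence. Data normalized, curve-fit.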
DT40 TDP1 no CPT – qHTS for Inhibitors of human tyrosyl-DNA phosphodiesterase 1 (TDP1): qHTS in cells in absence of CPT. DT40 Tdp1-/- hTDP1 cells, no CPT, ATP luminescence, 48 h. Potency, µM (titrated, usually from 46.2 µM), for inactives: at the highest dose activity change, negative = growth inhibition, most hits filed as inhibitors. 420,000 compounds, 15% hits. AID 686978, 2013; also: nearly all actives have a fitted effect of over 55% in size
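Chicken DT40 Tdp1-/- cells complemented with human TDP1, screened without camptothecin (DMSO vehicle only), 400 cells/well. Compounds pin-transferred, cells incubated at 37 °C for at least 48 hr. Growth read as ATP-dependent luminescence (CellTiter-Glo, 30 min at RT).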
TDP1 cell CPT – growth inhibition of DT40 Tdp1-/-;hTDP1 cells with camptothecin (screen for TDP1 inhibitors). chicken DT40 Tdp1-/-;hTDP1 cells + 20 nM CPT, ATP luminescence, 48 h. Potency, µM (top dose mostly 46.2 µM), for inactives: top-dose activity change, negative = growth inhibition, usual class: inhibitors. 420,000 compounds, 12% hits; also: nearly all actives have a fitted effect of over 55% in size
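Cell growth measured by CellTiter-Glo luminescence after a minimum 48 h, 37 C compound exposure with 20 nM CPT in Tdp1-knockout DT40 cells stably expressing hTDP1, seeded 400/well; qHTS titration format.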
HT1080-NT tox – kills 2HG-producing HT-1080-NT fibrosarcoma cells. 360,000 compounds, 1.6% hits. AID 686970. HT-1080-NT fibrosarcoma viability, CellTiter-Glo ATP luminescence, 48 h. Potency, µM (titrated, usually from 46.1 µM), for inactives: at the highest dose activity, negative = less viability, most hits filed as cytotoxic;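 also: NT is the 2HG producing partner of a matched IDH1 knockdown line; 0% = DMSO-treated cells and -100% = media-only wells without cells; nearly all actives have a fitted effect of over 55% in size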
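A 48-hour cytotoxicity screen used HT-1080-NT cells plated 2 hours before compound delivery. ATP-based CellTiter-Glo luminescence measured viability, normalized to DMSO and no-cell controls.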
HT1080 IDH1KD tx – HT-1080 IDH1 knockdown cell toxicity (counter line) | Potency, µM (top dose mostly 46.1 µM), inactives show at the highest dose activity, negative = toxicity, most hits filed as cytotoxic | HT-1080 IDH1 knockdown viability, ATP luminescence, 48 h | 360,000 compounds, 2% hits;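 also: 0% = DMSO wells and -100% = cell-free medium wells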
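% activity derives from luminescence (CellTiter-Glo), normalised to DMSO and no-cell wells. HT-1080-IDH1KD cells, 750/well, had 48 h compound exposure at 37 °C.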
The depositor's hits bear a star; [ ] = another dose, or the depositor's remark. Calls follow the shape of the dose curve; as a rule, active = well fitted curve in the direction sought with a large enough effect; inconclusive = small, poorly fitted or top-dose-only effect, or another doubt; inactive = no such curve, though single readings can be large; an effect the other way counts as inactive or inconclusive. Unless noted, % is scaled to controls: 0 for no effect and ±100 for the full control effect; potency is read from the fitted curve at half-maximal effect.

Results for O=S(=O)(Cc1ccccc1)Nc1ccc(F)cc1 ?
KB-3-1 tox: inconclusive; KB-V1 cytotox: inactive; DT40 TDP1 no CPT: 5%; TDP1 cell CPT: 4%; HT1080-NT tox: -7%; HT1080 IDH1KD tx: 11%

How did O=C(COc1ccc(S(=O)(=O)NC2CCCCC2)cc1)N1CCN(c2ccc(F)cc2)CC1 do in these assays?
KB-3-1 tox: 16µM*; KB-V1 cytotox: inconclusive; DT40 TDP1 no CPT: 21µM*; TDP1 cell CPT: 16µM*; HT1080-NT tox: inconclusive; HT1080 IDH1KD tx: -13%

How did C=C(C)COc1ccc(-c2nc(N)ncc2Oc2ccc(OC)cc2)c(O)c1 do in these assays?
KB-3-1 tox: inactive; KB-V1 cytotox: inconclusive; DT40 TDP1 no CPT: 29µM*; TDP1 cell CPT: inconclusive; HT1080-NT tox: inconclusive; HT1080 IDH1KD tx: inconclusive

Results for COC(=O)CC1C2(C)CC34OC5(C)O[C@@]6(C7/C(=C(/OC)C(C)C)C(=O)OC(c8ccoc8)[C@@]7(C)C(OC(=O)C(C)C)C(OC)[C@]6(O5)[C@@]13C)C(OC)[C@]4(OC)C2OC(C)=O (some centres not stated) ?
DT40 TDP1 no CPT: 13µM*; TDP1 cell CPT: 8.2µM*

How did Cc1nc2nc(NC(=O)c3ccc(F)cc3)[nH]n2c(=O)c1Cc1ccccc1 do in these assays?
DT40 TDP1 no CPT: -2%; TDP1 cell CPT: -2%

Results for Cc1ccccc1NC(=O)C1CCCN(c2nnc(N3CCCC3=O)s2)C1 (configuration not stated) ?
KB-3-1 tox: inactive; KB-V1 cytotox: inactive; DT40 TDP1 no CPT: -7%; TDP1 cell CPT: -7%; HT1080-NT tox: 20%; HT1080 IDH1KD tx: 6%

What do the screens show for `CNc1cncc(-c2cc(OC)c(OC)c(OC)c2)n1`?
KB-3-1 tox: inactive; KB-V1 cytotox: inactive; DT40 TDP1 no CPT: inconclusive; TDP1 cell CPT: inconclusive; HT1080-NT tox: 20%; HT1080 IDH1KD tx: 2%

How did O=C(c1cccc(Br)c1)c1nc2ccccc2[nH]c1=O do in these assays?
KB-3-1 tox: inactive; KB-V1 cytotox: inactive; DT40 TDP1 no CPT: -1%; TDP1 cell CPT: -12%; HT1080-NT tox: 18%; HT1080 IDH1KD tx: 3%

Results for Cc1ccc(C)c(CN2C(=O)CSc3ccc(C(=O)NCC(C)CN4CCC(C)CC4)cc32)c1 (configuration not stated) ?
KB-3-1 tox: inactive; KB-V1 cytotox: inconclusive; DT40 TDP1 no CPT: inconclusive; TDP1 cell CPT: 15µM*; HT1080-NT tox: 4%; HT1080 IDH1KD tx: 4%

What do the screens show for `COc1ccc(NC(=O)N(CCC(C)C)C(C)c2ccccn2)c(OC)c1` (configuration not stated)?
KB-3-1 tox: inactive; KB-V1 cytotox: inactive; DT40 TDP1 no CPT: inconclusive; TDP1 cell CPT: 23µM*; HT1080-NT tox: -12%; HT1080 IDH1KD tx: -3%

Results for COc1ccc(C(=O)c2sc(Nc3ccc(NC(C)=O)cc3)nc2C)cc1 ?
KB-3-1 tox: inactive; KB-V1 cytotox: inactive; DT40 TDP1 no CPT: 16µM*; TDP1 cell CPT: 29µM*; HT1080-NT tox: -1%; HT1080 IDH1KD tx: 4%

Results for COc1ccccc1N1CCN(C(=O)Nc2ccc([N+](=O)[O-])cc2)CC1 ?
KB-3-1 tox: inactive; KB-V1 cytotox: inactive; DT40 TDP1 no CPT: 16µM*; TDP1 cell CPT: inconclusive; HT1080-NT tox: -5%; HT1080 IDH1KD tx: -3%

What do the screens show for `CCC1(C2CCN(C(=O)c3ccc(C)cc3C)CC2)NC(=O)N(CCc2scnc2C)C1=O` (configuration not stated)?
DT40 TDP1 no CPT: -19%; TDP1 cell CPT: -5%[9.04 µM]

How did CCOCCn1c(=NC(=O)CSCC(=O)Nc2cc(C)on2)sc2cc(OC)ccc21 do in these assays?
KB-3-1 tox: inactive; KB-V1 cytotox: inconclusive; DT40 TDP1 no CPT: 6%; TDP1 cell CPT: -19%; HT1080-NT tox: 0%; HT1080 IDH1KD tx: 8%

Results for COC(=O)c1cc(Cl)ccc1NC(=O)CSc1ncc(S(=O)(=O)c2ccc(Br)cc2)c(=O)[nH]1 ?
KB-3-1 tox: inactive; KB-V1 cytotox: inconclusive; DT40 TDP1 no CPT: -3%; TDP1 cell CPT: 7%

Results for CCSc1nnc(-c2ccncc2)o1 ?
KB-3-1 tox: inactive; KB-V1 cytotox: inactive; DT40 TDP1 no CPT: -2%; TDP1 cell CPT: 1%; HT1080-NT tox: 16%; HT1080 IDH1KD tx: 6%

What do the screens show for `COc1ccc(N2CCN(C(=O)c3cn(Cc4ccccc4)nc3-c3cccnc3)CC2)cc1`?
KB-3-1 tox: inactive; KB-V1 cytotox: inactive; DT40 TDP1 no CPT: -16%; TDP1 cell CPT: -24%; HT1080-NT tox: 1%; HT1080 IDH1KD tx: -1%

How did Cc1ccc(C(=O)N/N=C/c2ccc(N3CCOCC3)cc2)c(C)c1 do in these assays?
KB-3-1 tox: inactive; KB-V1 cytotox: inactive; DT40 TDP1 no CPT: -7%; TDP1 cell CPT: 9%; HT1080-NT tox: -3%; HT1080 IDH1KD tx: -12%

What do the screens show for `COc1ccc(-c2nc(CSCC(=O)NCCc3ccc(C)cc3)c(C)o2)cc1OC`?
KB-3-1 tox: inactive; KB-V1 cytotox: inactive; DT40 TDP1 no CPT: 18µM*; TDP1 cell CPT: 16µM*

What do the screens show for `CCOc1ccc(CN2C(=O)c3ccccc3Sc3ccc(C(=O)NCc4ccc5c(c4)OCO5)cc32)cc1`?
DT40 TDP1 no CPT: -13%; TDP1 cell CPT: 10%

Results for O=S(=O)(c1ccccc1)c1nnn2c1nc(NCc1ccccc1)c1cc(Cl)ccc12 ?
KB-3-1 tox: inactive; KB-V1 cytotox: inactive; DT40 TDP1 no CPT: inconclusive; TDP1 cell CPT: 18µM*

Results for CC(=O)Oc1ccc2ccccc2c1C(NC(=O)Cc1ccccc1)c1ccc(Cl)cc1 (configuration not stated) ?
KB-3-1 tox: inconclusive; KB-V1 cytotox: inconclusive; DT40 TDP1 no CPT: 21µM*; TDP1 cell CPT: inconclusive; HT1080-NT tox: inconclusive; HT1080 IDH1KD tx: 18µM*

What do the screens show for `Cc1cccc(-c2nc(C)c(CCNC(=O)C(=O)Nc3ccccc3C#N)s2)c1`?
KB-3-1 tox: inactive; KB-V1 cytotox: inconclusive

Results for CN(C)c1ccc(-c2csc(C(O)c3ccc(F)cc3)n2)cc1 (configuration not stated) ?
KB-3-1 tox: inactive; KB-V1 cytotox: inactive; DT40 TDP1 no CPT: inconclusive; TDP1 cell CPT: inconclusive; HT1080-NT tox: -5%; HT1080 IDH1KD tx: -15%

Results for O=P(C1=C(N2CCOCC2)/C(=C\c2ccccc2)CC1)(N1CCOCC1)N1CCOCC1 ?
KB-3-1 tox: inactive; KB-V1 cytotox: inactive; DT40 TDP1 no CPT: -15%; TDP1 cell CPT: 1%; HT1080-NT tox: 2%; HT1080 IDH1KD tx: -2%

Bioassay records: PubChem BioAssay, National Center for Advancing Translational Sciences (NCATS)
